High-throughput results from PubChem BioAssay.
Most compounds without a hit are left out; they make up all but 11% or so of the library.
hNpr1 antagonist – Natriuretic polypeptide receptor (hNpr1) antagonism - Primary qHTS; Atrial natriuretic peptide receptor 1 (Homo sapiens), P16066; actives 1.6% (n = 76,000); Potency, µM (series often up to 46.3 µM), for the others: top-dose activity change, negative = inhibition, hits mostly inhibitors; HEK293 hNpr1 GloSensor cGMP, ANP-stimulated luminescence; calls by dose curve; also: nearly all actives have a fitted effect of over 60% in size
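Compound pre-incubated 30 min at room temperature on GloSensor-loaded HEK293 cells stably carrying hNpr1 and the pGS-40F cGMP biosensor. Stimulation uses hNppA at 0.1 nM final; luminescence is taken at baseline and 20 min post-agonist.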
3T3 cytotox – Cytotoxic Profiling in NIH 3T3 Cell Line of Diverse Libraries Using Quantitative High-Throughput Screening; NIH 3T3 viability, CellTiter-Glo ATP luminescence, 48-72 h; Potency, µM (highest dose often 96.7 µM), for the others: top-dose activity change, negative = cytotoxicity, most hits filed as inhibitors; actives 4.3% (n = 94,000); AID 1345082, 2018; also: nearly all actives have a fitted effect of over 55% in size
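Cells were seeded at 400 per well, treated with pin-transferred compound, and kept 48 or 72 hr at 37 °C before CellTiter-Glo addition and luminescence imaging of cellular ATP.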
Luciferase inh – Firefly luciferase inhibition profiling of diverse chemical library using quantitative high-throughput screening; Potency, µM (series often up to 115 µM), actives largely listed as inhibitors; actives 2.5% (n = 76,000); purified P. pyralis luciferase, luminescence, biochemical; also: nearly all actives have a fitted effect of over 65% in size
Target sequence (P08659 whole entry, looked up): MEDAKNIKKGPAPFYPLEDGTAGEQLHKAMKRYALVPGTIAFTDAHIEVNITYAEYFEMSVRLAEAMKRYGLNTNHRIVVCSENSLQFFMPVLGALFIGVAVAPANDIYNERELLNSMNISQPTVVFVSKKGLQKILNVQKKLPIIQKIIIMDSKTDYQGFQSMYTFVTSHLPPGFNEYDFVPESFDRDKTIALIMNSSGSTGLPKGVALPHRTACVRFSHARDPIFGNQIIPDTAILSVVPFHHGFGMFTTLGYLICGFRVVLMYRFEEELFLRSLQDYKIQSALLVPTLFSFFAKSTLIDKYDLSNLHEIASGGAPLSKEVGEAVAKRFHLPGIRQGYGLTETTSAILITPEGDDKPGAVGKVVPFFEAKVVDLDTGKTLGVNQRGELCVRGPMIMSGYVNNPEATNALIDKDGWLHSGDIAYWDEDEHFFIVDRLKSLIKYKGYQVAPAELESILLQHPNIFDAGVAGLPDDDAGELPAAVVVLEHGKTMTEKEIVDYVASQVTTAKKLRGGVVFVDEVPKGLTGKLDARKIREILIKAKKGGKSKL
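Luminescence read by CCD imager after adding enzyme (10nM final) to wells holding compound, titrated in qHTS. Substrates 10uM each D-luciferin and ATP; buffer 50mM Tris acetate pH 7.5, 10mM Mg acetate, Tween-20, BSA.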
HEK cytotox – Cytotoxic Profiling in HEK 293 Cell Line of Diverse Libraries Using Quantitative High-Throughput Screening | HEK 293 viability, ATP luminescence (CellTiter-Glo), 48-72 h | Potency, µM (doses to about 115 µM), inactives show at the highest dose activity change, negative = cytotoxicity, usual class: inhibitors | actives 6.6% (n = 94,000) | AID 1345083, 2018; also: nearly all actives have a fitted effect of over 60% in size
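HEK 293 seeded at 250 cells/well receive compound via pintool. After 48 or 72 hr at 37 degree Celsius, 5% CO2 and 95% humidity, CellTiter-Glo is dispensed and luminescence read following 10 min at room temperature.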
Numbers without * were called inactive; i = inactive; u = inconclusive; x = not tested or not shown; ! = not active in a repeat; [ ] = dose if it differs, or a comment. Unless noted, calls follow the shape of the dose curve; as a rule, active = well fitted curve in the direction sought with a large enough effect; inconclusive = small, poorly fitted or top-dose-only effect, or another doubt; inactive = no such curve, though single readings can be large; an effect the other way counts as inactive or inconclusive. % is scaled to controls: 0 for no effect and ±100 for the full control effect; potency is read from the fitted curve at half-maximal effect.

SMILES	hNpr1 antagonist	3T3 cytotox	Luciferase inh	HEK cytotox
Cc1noc(C)c1-c1cc2c(cc(C)n2CCN(C)C)c(-c2ccc(CO)cc2)n1	-21%[70.6 µM]	u	i	79µM*
O=C1NC(=NC2CCCCC2)C2(CCN(Cc3ccccc3)C2)N1c1cc(F)cc(F)c1 (stereo not drawn)	x	32µM*	x	u
Cc1ccsc1C(=O)N1CCC2(CC1)CC(N(C(=O)c1ccccc1)C1CC1)CCO2 (stereo not drawn)	-7%	u	i	50µM*
CCOC(=O)C1=C(C)N=C2SC=C(CC(=O)N3CCC(C)CC3)N2C1c1ccccc1F (stereo not drawn)	-16%	u	i	40µM*
CC(=O)NC1CC(c2cc(NCCCOC3CCN(C)CC3)ncn2)C1 (stereo not drawn)	0%	-16%	i	-5%
O=C1N(CCc2ccccc2)c2ccccc2C12CCN(CC1CC1)C2 (stereo not drawn)	-11%	u	i	40µM*!
Cc1cc(C)n(CCC(=O)NCC23CCCC=C2NC(=O)CC3)n1 (stereo not drawn)	x	-19%	x	-18%
Cc1ccc(C2Cn3nnc(C(=O)N4CCC(C(=O)NCc5ccccc5)CC4)c3CO2)cc1 (stereo not drawn)	3%	-8%	40µM*	3%
O=C(C1CCN(c2nc(-c3ccccc3)nc3c2CCC3)CC1)N1CCNCC1	10%	u	i	u
c1cnc2nc(-c3ccncc3)[nH]c2c1	-2%[70.6 µM]	u	i	-20%[230 µM]
Cc1ccccc1C1(O)CCN(C(=O)c2ccc(C#CC(C)(C)O)o2)C1 (stereo not drawn)	-11%	35µM*	i	u
CC(=O)N1CCN(C(=O)c2cc(-c3cc(Cl)cc(Cl)c3)c3nncn3n2)CC1	x	-16%	x	0%
CNC(=O)CCn1ncc2cc(OCc3ccccc3-c3ccc(OC)cc3Cl)ccc21	-12%	u	i	u
COc1cccc(-c2c(C(=O)NCc3cccnc3)nc3sccn23)c1	x	-9%	x	-6%
Cn1ccnc1-c1ccc(N2CCCC(CO)(CCOc3ccccc3)C2)nn1 (stereo not drawn)	u	u	i	32µM*
CCOc1ccccc1C(=O)NC1CCCN(c2cc(-c3ccc(F)cc3)[nH]n2)C1 (stereo not drawn)	-19%	32µM*	i	40µM*
COc1ccc(C(C)NC(=O)c2c(C)oc3ccn(Cc4cccc(F)c4)c(=O)c23)cc1 (stereo not drawn)	-14%	u	i	32µM*
O=C(NCc1ccc(Cl)cc1)c1ccc2nnc(-c3ccc(Cl)cc3Cl)n2c1	x	32µM*	x	u
Cc1ccc(CN2CCCC(c3nc(-c4cccnc4)no3)CCNC(=O)CC2)s1 (stereo not drawn)	-3%	u	i	89µM*
CCC1CN(C(=O)c2ccc3nc[nH]c3c2)CCC(=O)N1Cc1ccccc1 (stereo not drawn)	-10%	-25%	i	-29%
CCOC(=O)[C@H]1C[C@]2(CCCCN(CCOC)C2=O)N(C(=O)CC(C)C)[C@H]1c1ccco1	x	-25%	x	u
Cc1ccc(NC(=O)Cn2c(-c3ccccc3)nc(C)c(CCO)c2=O)cc1Cl	-15%	28µM*	i	u
COCCn1c(C)nnc1-c1cc(-c2ccc(OC)c(OC)c2)ccn1	2%[70.6 µM]	89µM*	i	2%[172 µM]
O=C(N1CCOc2ccc(CN3CCc4ccccc4C3)cc2C1)C1(c2ccccc2)CC1	u	u	i	45µM*
Cc1noc(-c2cn(C3CCN(C(=O)c4ccc(F)c(Cl)c4)CC3)nn2)n1	-1%	u	i	-14%
SMILES	hNpr1 antagonist	3T3 cytotox	Luciferase inh	HEK cytotox
Cc1nnc(-c2cc(-c3cccc(N(C)C)c3)ccn2)n1Cc1ccncc1	0%[70.6 µM]	u	i	1%[172 µM]
COc1ccccc1-c1ccc2ncc(Nc3cccc(O)c3)n2n1	1%[70.6 µM]	u	u	u
O=C(COc1ccccc1)N1CCNc2cnc(Nc3cccc(F)c3)nc2C1	-8%[70.6 µM]	u	i	u
Cn1ncc2c(C(=O)NCC(F)(F)F)cc(-c3cccc(C(F)(F)F)c3)nc21	x	-15%	x	-19%
Cc1ccc(-c2cc(N3CCCN(C(=O)c4sccc4C)CC3)n[nH]2)cc1C	-20%	u	u	u
O=C1NCc2ccccc2CC12CCN(Cc1cccc(C(F)(F)F)c1)C2 (stereo not drawn)	x	u	x	40µM*
COc1cccc([S+](=O)([O-])N2CCC3(C2)C(=O)N(C)c2ccccc23)c1 (stereo not drawn)	0%	-27%	i	u
COC(=O)[C@@H]1Cc2c([nH]c3ccccc23)[C@H]2C[C@@H](NCc3cccnc3)C[C@@H](c3ccccc3)N21	-6%	u	i	22µM*
c1ccc(Nc2cc3c(cn2)CN(Cc2cnc[nH]2)CCN3)cc1	-2%[70.6 µM]	u	u	u
COc1cccc(OCc2nc3c(n2Cc2ccccc2)C(=O)N(CCOc2ccccc2)CCN3)c1	u	20µM*	i	32µM*
O=C(C1CCCN(c2nc(-c3ccccc3)nc3c2CCC3)C1)N1CCNCC1 (stereo not drawn)	0%	u	i	u
O=C(c1ccco1)N1CCCn2cc(-c3ccc4c(c3)OCO4)nc21	5%	i	i	u
Cc1nn(-c2ccc(C(C)C)cc2)c(C)c1[C@@H]1C=C[C@@H](NC(=O)Nc2ccc(Cl)cc2)C1	-19%	u	i	u
Cc1c(Cl)cccc1NC(=O)Cn1c(C)cc2nc3n(c(=O)c21)CCCCC3	3%	-4%	i	-24%
Cc1nnc(-c2cc(-c3cccc(F)c3)ccn2)n1Cc1ccccc1	1%[70.6 µM]	u	i	89µM*
CNC(=O)COC1CN(C(=O)c2ccc(C)cc2)CCC(=O)N(C)c2ccccc21 (stereo not drawn)	x	u	x	-10%[57.5 µM]
COc1ccc(-n2nc(C3CCN(Cc4ccc(C#N)cc4)CC3)[nH]c2=O)cc1	-58%	-28%	i	22µM*
CCN1C(=O)CN(C(=O)c2cccs2)CC12CCOCC2	x	-22%	x	-12%
Cc1cc(C)cc(-c2ccc(CN3CCCC3C(=O)Nc3ccccc3F)cc2)c1 (stereo not drawn)	x	-37%	x	u
COc1cccc(CC(=O)N2CCC(c3n[nH]c(=O)n3-c3ccc(C)cc3)CC2)c1	10%	10µM*	i	0%
Cn1ccc2c(C(=O)NCc3cccnc3)nc(-c3cccnc3)cc21	-12%[70.6 µM]	25µM*	i	-26%[172 µM]
O=C(NCc1ccccn1)C1CCc2nnc(-c3cccc(C(F)(F)F)c3)n21 (stereo not drawn)	x	-12%	x	-12%
COc1ccc(-n2nc(C3CCCN(Cc4cccc5ccccc45)C3)[nH]c2=O)cc1 (stereo not drawn)	0%	u	i	u
Cc1ccccc1CC(=O)NC1CCN(c2cc(-c3ccccc3)[nH]n2)CC1	-11%	u	i	u
OCC1(CN2CCCC2)CCN(Cc2cc(F)cc(F)c2)CC1	7%	-30%	i	-5%
